According to PubChem BioAssay AID493170 (National Center for Advancing Translational Sciences (NCATS), 2011):
Results filed as inconclusive are left out. Entries that show only a call come without a potency. Calls of active or inactive are those of the source. Calls come from the whole dose curve; as a rule, active = well fitted inhibition curve with a large enough effect; inconclusive = small, poorly fitted or top-dose-only effect, or effect the other way; inactive = flat fitted curve, though single readings scatter.

Target: Ubiquitin carboxyl-terminal hydrolase 2 (Homo sapiens) (UniProt O75604)
Sequence (O75604 whole entry, looked up): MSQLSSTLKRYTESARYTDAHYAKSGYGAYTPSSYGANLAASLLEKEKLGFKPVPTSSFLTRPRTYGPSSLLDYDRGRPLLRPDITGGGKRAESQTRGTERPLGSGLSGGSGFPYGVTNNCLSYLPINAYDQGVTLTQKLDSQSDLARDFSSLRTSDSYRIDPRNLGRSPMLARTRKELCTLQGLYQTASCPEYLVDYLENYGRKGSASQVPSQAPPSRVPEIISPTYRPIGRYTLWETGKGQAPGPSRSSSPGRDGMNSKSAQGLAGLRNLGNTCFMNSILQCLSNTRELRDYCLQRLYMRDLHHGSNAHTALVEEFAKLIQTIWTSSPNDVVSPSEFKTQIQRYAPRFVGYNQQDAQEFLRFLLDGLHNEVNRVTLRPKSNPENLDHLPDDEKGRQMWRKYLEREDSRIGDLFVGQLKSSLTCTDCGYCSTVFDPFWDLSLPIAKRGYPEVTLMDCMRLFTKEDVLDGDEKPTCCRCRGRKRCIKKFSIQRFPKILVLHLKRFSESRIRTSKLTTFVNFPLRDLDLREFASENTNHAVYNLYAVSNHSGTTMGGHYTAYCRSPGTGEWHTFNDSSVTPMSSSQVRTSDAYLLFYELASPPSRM
Test: Ub-rhodamine 110 based assay for inhibitors Ubiquitin-specific Protease USP2a; note: nearly all actives have a fitted effect of over 50% in size
Conditions: USP2a Ub-rhodamine110 cleavage, fluorescence; series mostly up to 38.3 µM
How it was run: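 Kinetic fluorescence (485/531 nm) read each minute over 7 min after adding Ub-Rhod110 (150 nM final) to USP2a (5 nM final). The enzyme had 30 min RT exposure to compounds beforehand in Tris pH 8.0 buffer with CaCl2, CHAPS and beta-ME.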
Potency is the fitted concentration of half-maximal effect.

Compound	Potency
CC(C(=O)Nc1ccc(C(=O)O)c(O)c1)N1C(=O)/C(=C\c2ccco2)SC1=S (stereo unspecified)	10 µM (active)
COC(=O)c1[nH]c(=O)c2ccccc2c1OCc1ccccc1	inactive
O=C(N/N=C/c1ccc(-c2ccc(Cl)c(C(=O)O)c2)o1)c1cc2c(ccc3ccccc32)o1	10 µM (active)
CCN(CC)CCNc1nc(-c2ccccc2)c2c(c1C#N)CC(C)(C)OC2	inactive
Nc1c(C(=O)Nc2ccc(Cl)cc2)oc2ccccc12	inactive
CCOc1ccc2[nH]c(=O)c(CN(CCc3ccccc3)C(=O)c3cnccn3)cc2c1	inactive
O=C(O)c1cccc(S(=O)(=O)NNc2ccccc2C(F)(F)F)c1	inactive
Cc1ccc(N2CN=c3s/c(=C\c4cccnc4)c(=O)n3C2)cc1	inactive
COc1ccc(CCn2c(O)cc3nn(-c4nc5ccccc5s4)c(=O)c-3c2C)cc1	5.62 µM (active)
CCC(C)(C(=O)NC1CCCCC1)N(C(=O)C1CCC(=O)N1)c1ccccc1 (stereo unspecified)	inactive
O=C(NN=Cc1ccc(N2CCOCC2)s1)c1ccc([N+](=O)[O-])cc1	inactive
Cc1cc(/C=C2\C(=N)N3N=C(c4ccco4)SC3=NC2=O)c(C)n1Cc1ccccc1	7.08 µM (active)
O=C(Oc1ccccc1C(=O)Nc1ccccc1)c1ccccc1Br	inactive
COc1ccc(-n2c(=S)[nH]c3cc(C(=O)NCc4ccc(F)cc4)ccc3c2=O)c(OC)c1	inactive
O=C1CS/C(=C/C(=O)c2ccccc2)N1	inactive
N#Cc1cccc(C(=O)N(CCc2ccccc2)Cc2cccs2)c1	inactive
